Source: PubChem BioAssay (several laboratories)
DAGLB inhibitor: DAGLB lipase inhibitors, primary screen, biochemical, fluorescence, HTS; Diacylglycerol lipase-beta (Homo sapiens), Q8NCG7; 340,000 tested, 0.059% active; HEK293T DAGLB membrane lysate, EnzChek fluorogenic substrate; AID 504411, 2011; inhibition, % at 5.17 µM; in the data active means inhibition above about 34%;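 further: 0% = enzyme with vehicle and 100% = wells lacking enzyme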
MsrA inh: bovine MsrA enzyme inhibitors, primary screen, biochemical, absorbance, HTS; Methionine sulfoxide reductase A (Bos taurus); purified bovine MsrA, absorbance read-out; inhibition, % at 15.5 µM; 360,000 tested, 0.75% active; in the data active means inhibition above about 4.5%;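 further: 0% = vehicle wells with enzyme and 100% = reference inhibitor wells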
NadD block: inhibitors of S. aureus NadD, primary screen, biochemical, colorimetric, uHTS | purified NadD enzyme, colorimetric absorbance read-out | AID 602399, 2012 | Nicotinate-nucleotide adenylyltransferase NadD (Staphylococcus aureus N315) | inhibition, % at 20 µM | 360,000 tested, 0.78% active; in the data active means inhibition above about 26%
rCAG binder: binders of r(CAG) RNA repeats, primary screen, biochemical, fluorescence; r(CAG) RNA repeat, TO-PRO-1 dye displacement fluorescence; inhibition, % at 3 µM; 370,000 tested, 1.3% active;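 active means inhibition above the plate cutoff, the mean of all test compounds on that plate plus 3 SD, cut at about 35% in these data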;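 further: 0% = DMSO alone and 100% = 100 µM mitoxantrone as full dye displacement; higher means more dye released from RNA so lower well fluorescence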
MsrA act: bovine MsrA enzyme activators, primary screen, biochemical, absorbance, HTS | Methionine sulfoxide reductase A (Bos taurus) | purified bovine MsrA, absorbance read-out | activation, % at 10.6 µM | 360,000 tested, 0.3% active | AID 602163, 2012; in the data active means activation above about 7.5%;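 further: 0% = vehicle and 100% = reference activator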
Pemphigus Ab inh: inhibitors of pemphigus antibody binding to DSG3, primary screen, biochemical, bead-based, flow cytometry, scFv-GFP. Desmoglein-3 (Homo sapiens), P32926. DSG3-coupled beads, scFv-anti-DSG3-GFP binding; hits give low values. binding (percent of control), % at 10 µM. 310,000 tested, 0.48% active. AID 588358, 2011;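 active means binding more than 3 SD below its plate's average and above zero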;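 further: hits lower antibody fragment binding to DSG3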
NadD inh conf: inhibitors of S. aureus NadD, confirmation, biochemical, colorimetric, single concentration. shares compounds with NadD block. AID 624309, 2012. inhibition, % at 20 µM. purified S. aureus NadD, colorimetric enzyme assay. 2,000 tested, 13% active; in the data active means inhibition mostly above about 42%, no sharp cut-off; inactive means mostly below about 42%
Starred values were filed as active, the others as inactive; . = not tested or not shown. The list is not random: actives were taken first. Their share in the collection is about 3.2%.

SMILES	DAGLB inhibitor	MsrA inh	NadD block	rCAG binder	MsrA act	Pemphigus Ab inh	NadD inh conf
CC(=O)O[C@H]1[C@@H](O)[C@H](O)[C@H](Oc2c(O)c(C)c3c4c2[C@@H](C)CC[C@@H]4[C@@H](C)C[C@@H]3C=C(C)C)O[C@H]1C	.	0	1	0	-1	.	.
COC(=O)[C@]12C[C@H](CC(=O)N3CCSCC3)C(=O)N(Cc3ccco3)C1=C[C@H](C(C)(C)C)O[C@@H]2C	.	.	.	1	.	.	.
Cc1ccc(N2CSC3=C(C#N)C(c4cccs4)CC(=O)N3C2)cc1 (stereo not drawn)	7	1	31*	29	-6	99	10
CCOC(=O)/C=c1\s/c(=C\c2ccc3cc(OC)ccc3c2)c(=O)n1CC(=O)NCc1ccc2c(c1)OCO2	-1	2	33*	16	-3	95	-3
COc1cccc(C(=O)N2CCC[C@H]2C(=O)N2CCC[C@H]2C(=O)N[C@@H](C)c2ccccc2)c1	.	0	0	0	0	.	.
O=C(Cn1c2ccccc2c(=O)c2ccccc21)N/N=C/c1cc([N+](=O)[O-])ccc1N1CCCCC1	0	-1	47*	5	-1	107	9
O=C(Nc1c(-c2ccc(C(F)(F)F)cc2)nc2ncccn12)C1CC1	.	.	.	0	.	.	.
CCCc1c(-c2ccc(F)cc2)ncn1Cc1ccccc1OC	.	0	0	1	1	.	.
Oc1ccc(C[C@H]2CN([C@@H](Cc3ccccc3)CN3CCCC3CN3C(=S)NC[C@@H]3Cc3ccccc3)C(=S)N2CC2CCCCC2)cc1 (stereo partly drawn)	.	-1	43*	16	-3	.	4
O=C(OC12CCCN(C1)/C(=C/c1cccc(Cl)c1)C2)c1ccc(F)cc1 (stereo not drawn)	.	.	.	2	.	.	.
COCCCNC(=S)N(CCCO)Cc1cc2cc3c(cc2[nH]c1=O)OCO3	-1	2	3	0	-2	122	.
COc1cccc(NC(=S)N(Cc2ccc(C(=O)O)cc2)Cc2ccc(OC)c(OC)c2)c1	0	1	3	12	-15	101	.
NC(=O)c1ccc(NS(=O)(=O)c2ccc(Br)s2)cc1	-1	1	0	1	-2	91	.
O=C(NCCc1ccc(F)cc1)c1cccc2c1C(=O)c1ccc(N3CCC(Cc4ccccc4)CC3)cc1S2(=O)=O	-9	.	28*	.	-2	133	5
CCOc1ccc(S(=O)(=O)Nc2ccc(C(=O)N/N=C/c3c(C)nn(-c4ccccc4)c3N3CCCC3)cc2)cc1	0	2	33*	25	-2	98	24
N#C/C(=C/c1cn(-c2ccccc2)nc1-c1cccc(S(=O)(=O)N2CCCC2)c1)C(=O)NCc1ccco1	3	2	46*	24	-4	117	49*
Cc1ccc([N+](=O)[O-])cc1-c1ccc(/C=N/NC(=O)c2cc3c(ccc4ccccc43)o2)o1	-3	0	33*	8	-6	92	-5
COc1ccccc1N1CCN(c2nc3ccccc3nc2C(C#N)C(=O)OC(C)C)CC1 (stereo not drawn)	-5	2	37*	5	-2	104	6
Cc1cc(NCCCCCCCNc2cc(C)nc3cc([N+](=O)[O-])ccc23)c2ccc([N+](=O)[O-])cc2n1	10	1	66*	18	0	82	65*
CCOC(=O)Cn1cc(CN2C(C(=O)OC)CN(Cc3ccc(Cl)cc3)CCS2(=O)=O)nn1 (stereo not drawn)	.	.	.	0	.	.	.
Cc1ccc2nc(/C(C#N)=C\c3ccc(Oc4ccc([N+](=O)[O-])cn4)cc3)[nH]c2c1	7	0	36*	18	-12	.	12
COc1cc2c(cc1OC)-c1cc(Nc3ccc(C(=O)O)cc3)nc(=O)n1CC2	-5	4	-6	6	-8	108	.
NS(=O)(=O)c1ccc(NC(=O)CSc2nc3ccccc3c(=O)n2-c2ccc(Br)cc2)cc1	.	.	.	23	.	.	.
